Results on 25 sequences are retold here after the OligoGym collection.
Note: reference of the scale not given here.

The target in the first experiment is BMPR1B. As to the kind of experiment: pooled miR-30 sensor sort-seq; sequence = guide strand. To be noted: shRNA.
TAGGTCTTTATTACATTCGTTC showed a sensor-assay potency score (higher = more potent) of -0.881.
TTGTTGACTGAGTCTTCTGGAC: the sensor-assay potency score (higher = more potent) was -0.721.
The same measure, in the same setting: in the case of ATTTCTGTCTCTCTGAACCAGC it was -0.623.
Still for that read-out and setting: in the case of TTCACCATCTGAATCTGCTTAG it was -0.315; in that of TTGATGCACACAATCTCCCTCA, -0.279.
The same measure, in the same setting: next, TATTACATTCGTTCCTTTCTGT: 0.878; TCTGTCTCTCTGAACCAGCTGG: -0.359; TTGATCTTCTTTGATGAGGAAT: -1.13.
Take TCATCGTGAAACAATATCCGTC: the sensor-assay potency score (higher = more potent) was -0.268.
Consider TCTGTGATTAGGTACAACTGGG, for which the sensor-assay potency score (higher = more potent) was found to be 0.0109.
TTACATTCGTTCCTTTCTGTGC returned a sensor-assay potency score (higher = more potent) of -0.864.
In the case of TCGTGAAACAATATCCGTCTGT, the sensor-assay potency score (higher = more potent) is -0.0353.
TTCTGTTCAAGCTCTCGTCCAA registered a sensor-assay potency score (higher = more potent) of -0.142.
Still for that read-out and setting: next, TTTCACCATCTGAATCTGCTTA: -0.0649.
Sequence TTTTACTTTTCAGATCTCGATG had a sensor-assay potency score (higher = more potent) of -0.74.
On to TATTGTTGACTGAGTCTTCTGG, for which the sensor-assay potency score (higher = more potent) was found to be 0.00108.
In turn, TAGGTCATGATAAGGAAGCTGG had a sensor-assay potency score (higher = more potent) of -0.2.
TTGAGTACTAAAGATTTCTGTG came in with a sensor-assay potency score (higher = more potent) of 0.176.
Sequence TCATCCTCTTCTATCATCGTGA gave a sensor-assay potency score (higher = more potent) of 0.152.
In turn, TGATATATTTCTGTCTCTCTGA showed a sensor-assay potency score (higher = more potent) of 0.214.
Sequence TATTCTTCCACTATACCTCCTG registered a sensor-assay potency score (higher = more potent) of 0.554.

Another experiment addresses BOLA1. The experiment is described as above. The following applies: shRNA.
For TTGACCTGAAGCAAGTTGCTAT, the sensor-assay potency score (higher = more potent) is -0.107.
For TTCTTGTTCCCACCCAGGCATG, the sensor-assay potency score (higher = more potent) is -1.63.
The sequence TGAGAGTTCTCTCTCCACTGGG yielded a sensor-assay potency score (higher = more potent) of -0.015.
Consider TAGTGAGTGATTCTTCTCTTTT, for which the sensor-assay potency score (higher = more potent) was -0.956.
